Screening results from PubChem.
The list is not random: actives were taken first. Their share in the collection is about 1.3%.
LRH-1 inv ag: suppresses constitutive activity of human LRH-1. AID 602396. HEK293T StAR-luciferase reporter, LRH-1 transfected, 24 h. 360,000 compounds, 0.13% hits. inhibition, % at 3.6 µM;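 active = inhibition above the mean inhibition of all tested compounds plus 3 SD, cut at about 73% in these data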
Target sequence (O00482 whole entry, looked up): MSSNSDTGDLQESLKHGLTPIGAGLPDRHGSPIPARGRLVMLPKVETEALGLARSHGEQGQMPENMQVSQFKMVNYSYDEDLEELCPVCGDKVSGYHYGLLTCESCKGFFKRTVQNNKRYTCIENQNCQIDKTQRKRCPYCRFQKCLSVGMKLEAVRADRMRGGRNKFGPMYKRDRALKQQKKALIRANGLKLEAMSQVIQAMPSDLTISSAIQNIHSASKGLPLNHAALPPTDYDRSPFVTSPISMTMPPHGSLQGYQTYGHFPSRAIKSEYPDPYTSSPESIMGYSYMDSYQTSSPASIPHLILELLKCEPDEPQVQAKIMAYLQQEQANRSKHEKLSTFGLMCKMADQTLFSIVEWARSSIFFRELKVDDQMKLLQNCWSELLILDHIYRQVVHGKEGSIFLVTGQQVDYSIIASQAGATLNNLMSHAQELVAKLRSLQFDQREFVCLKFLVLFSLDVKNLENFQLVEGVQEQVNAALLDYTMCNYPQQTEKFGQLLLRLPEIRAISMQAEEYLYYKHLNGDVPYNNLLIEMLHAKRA
SRC1 inh: human NCOA1 inhibition; Q15788; HEK293 GAL4-SRC1 luciferase reporter, luminescence; inhibition, % at 3.6 µM; 360,000 compounds, 0.12% hits;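 active = inhibition above the campaign mean plus 3 SD, with each screening campaign given its own cutoff, cut at about 60% in these data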
Gli-Sufu antag: Gli-Sufu pathway antagonism; AID 588413; 340,000 compounds, 0.74% hits; inhibition, % at 5 µM; Sufu-KO-LIGHT fibroblasts, Gli luciferase reporter luminescence;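 active = inhibition above about 55%, limit read from the data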
SRC2 inh: inhibits human steroid receptor coactivator 2; inhibition, % at 9 µM; HEK293 GAL4-SRC2 luciferase reporter, luminescence; Q15596; AID 651957; 370,000 compounds, 0.17% hits;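 active = inhibition above the mean inhibition of all tested compounds plus 3 SD, set per campaign, cut at about 52% in these data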
NCOA3 inh: human NCOA3 inhibition; 360,000 compounds, 0.17% hits; inhibition, % at 3.6 µM; Q9Y6Q9; AID 588352; HEK293 GAL4-SRC3 luciferase reporter, luminescence;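 active = inhibition above a per-campaign cutoff, the mean of all compounds plus 3 SD, cut at about 60% in these data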;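 also: higher means less SRC3-driven luciferase light from the GAL4 reporter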
NR2F2 inh: blocks human COUP-TFII nuclear receptor | P24468 | HEK293T NGFI-A luciferase reporter, luminescence | inhibition, % at 8.6 µM | 370,000 compounds, 0.7% hits | AID 686940;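 active = inhibition above a per-plate cutoff, mean inhibition of test wells between control levels plus 3 SD, cut at about 38% in these data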;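 also: cells cotransfected with COUP-TFII expression vector driving the NGFI-A reporter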
Gli antag conf: confirmation of Gli-SUFU pathway antagonists; shares compounds with Gli-Sufu antag; inhibition, % at 5 µM; Sufu-KO-LIGHT cells, Gli luciferase reporter, luminescence; 2,500 compounds, 40% hits;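 active = mean inhibition at 5 µM reaching about 45%, limit read from the data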
Gli cytotox: cytotoxicity counter-screen for Gli-SUFU antagonists; shares compounds with Gli-Sufu antag; Sufu-KO-LIGHT cells cytotoxicity, ATP luminescence; cytotoxicity, % at 5 µM; 2,500 compounds, 32% hits; AID 651994;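 active = mean cytotoxicity at 5 µM above about 25%, limit read from the data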;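 also: cells exposed to compound overnight for roughly 16 to 18 hours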
Wnt3a cs: inhibits Wnt3a reporter, counter-screen for Gli-SUFU antagonists; shares compounds with Gli-Sufu antag; Wnt-LIGHT cells, Wnt3a-driven luciferase reporter, luminescence; inhibition, % at 6.25 µM; 2,500 compounds, 20% hits; AID 651995;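 active = mean inhibition above about 25%, limit read from the data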
Gal4-VP16 ctr: counter-screen for COUP-TFII antagonists: inhibitors of VP16; shares compounds with NR2F2 inh; HEK293 Gal4-VP16 luciferase reporter, luminescence; inhibition, % at 8.5 µM; 2,500 compounds, 25% hits; AID 687007; in the data active = inhibition above about 13%
NR2F2 inh conf: COUP-TFII (NR2F2) inhibition, confirmation assay; shares compounds with NR2F2 inh; HEK293 NGFI-A luciferase reporter, luminescence; inhibition, % at 8.5 µM; 2,500 compounds, 45% hits; AID 687008;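 active = mean inhibition over three repeats above a set limit taken from the earlier primary screen, cut at about 38% in these data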
Of the large screens only hits and unclear results are named; the others gave an inactive call (follow-up assays come after a bar, where shown).

COc1ccccc1CC(=O)NC1CCCCCC1	none | Gli antag conf inactive | Gli cytotox inactive | Wnt3a cs inactive
Cc1cc(C(=O)COc2ccccc2C(N)=O)c(C)n1CC1CCCO1 (stereo not drawn)	Gli-Sufu antag 58, NR2F2 inh 57 | Gli antag conf 56 | Gli cytotox 37 | Wnt3a cs inactive | Gal4-VP16 ctr inactive | NR2F2 inh conf 39
CC(C)(C)c1ccc(-n2ncc3c2CCCC3NC(=O)C2(C(N)=O)CC2)cc1 (stereo not drawn)	Gli-Sufu antag 76, NR2F2 inh 65 | Gli antag conf 65 | Gli cytotox 30 | Wnt3a cs inactive | Gal4-VP16 ctr inactive | NR2F2 inh conf 60
CCCCCCN1C=CC(=C2C(=O)c3ccccc3C2=O)C=C1	none
O=S1(=O)CC2c3ccccc3CCN2CN1CCc1ccccc1 (stereo not drawn)	none (no result: LRH-1 inv ag, SRC1 inh, Gli-Sufu antag, NCOA3 inh)
O=C(NC1CCN(Cc2ccccc2)CC1)c1ccc2c(c1)[nH]c(=O)n2Cc1ccc(F)cc1	NR2F2 inh 64.4 | Gli antag conf inactive | Gli cytotox inactive | Wnt3a cs inactive | Gal4-VP16 ctr inactive | NR2F2 inh conf inactive
CCCCCCCCNS(=O)(=O)CC1NCc2ccc(C)cc21 (stereo not drawn)	none (no result: LRH-1 inv ag, SRC1 inh, Gli-Sufu antag, NCOA3 inh)
O=C(CSc1nnc(-c2ccccn2)n1-c1ccccc1)Nc1ccc(OCc2ccccc2)cc1	none (no result: LRH-1 inv ag, SRC1 inh, Gli-Sufu antag, NCOA3 inh)
FC(F)(F)c1cnc(Sc2nnc(-c3cccs3)n2CC2CCCO2)c(Cl)c1 (stereo not drawn)	none | Gli antag conf inactive | Gli cytotox inactive | Wnt3a cs inactive
CC(C)(C)c1ccc(C(=O)NCCOc2ccccc2F)cc1	Gli-Sufu antag 55, NR2F2 inh 53 | Gli antag conf 74 | Gli cytotox inactive | Wnt3a cs 89 | Gal4-VP16 ctr inactive | NR2F2 inh conf 46
CCC1CCCCN1C(=O)c1cc(COc2ccc3ncccc3c2)on1 (stereo not drawn)	Gli-Sufu antag 72, NR2F2 inh 72 | Gli antag conf 72 | Gli cytotox 35 | Wnt3a cs inactive | Gal4-VP16 ctr inactive | NR2F2 inh conf 66
N#Cc1cc2ccncc2c2ccccc12	none (no result: Gli-Sufu antag)
CC1(C)CC(N2CCCCC2)=CC(=[N+]2CCCCC2)C1	Gli-Sufu antag 84, NR2F2 inh 67 | Gli antag conf 87 | Gli cytotox 46 | Wnt3a cs 48 | Gal4-VP16 ctr inactive | NR2F2 inh conf 51
Cc1oc(-c2ccccc2Cl)nc1CSCC(=O)NC1CC1	none
Cc1nnsc1C(=O)NC1CCCc2c1cnn2-c1ccccc1F (stereo not drawn)	NR2F2 inh 44.5 | Gli antag conf 45.2 | Gli cytotox inactive | Wnt3a cs 29.4 | Gal4-VP16 ctr inactive | NR2F2 inh conf 44.7
CC(CCCC(C)(C)O)NC(=O)c1cc(COc2ccc3ncccc3c2)on1 (stereo not drawn)	NR2F2 inh 60 | Gli antag conf 56 | Gli cytotox inactive | Wnt3a cs 31 | Gal4-VP16 ctr inactive | NR2F2 inh conf 48
Cn1c(=O)cc(OCCCC(=O)Nc2ccccn2)c2ccccc21	none
CC(=O)c1cn(CCOc2cc(C)ccc2C)c2ccccc12	Gli-Sufu antag 68.4, NR2F2 inh 54.7 | Gli antag conf 63.5 | Gli cytotox inactive | Wnt3a cs 46.3 | Gal4-VP16 ctr 18.2 | NR2F2 inh conf 63.3
O=C(c1cc(COc2cccc(C(F)(F)F)c2)on1)N1CCC(c2ccncc2)CC1	NR2F2 inh 46 | Gli antag conf 62 | Gli cytotox 37 | Wnt3a cs inactive | Gal4-VP16 ctr inactive | NR2F2 inh conf inactive
